These results are taken from PubChem BioAssay (Tox21).

The nature of experiment [1]: qHTS assay to identify small molecule antagonists of the estrogen related receptor (ERR) signaling pathway from Tox21 library - cell viability counter screen (AID 1224834). Further: nearly all actives have a fitted effect of over 30% in size. A digest of the protocol: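 ERR reporter cells were plated 6 h before compound addition, then exposed to test compounds in DMSO for 17.5 h at 37 C. Viability was read as CellTiter-Fluor fluorescence after a 30-minute incubation at 37 C.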
(In general: Quantitative high-throughput screening tests each substance at several concentrations.)

For experiment [2], the target named is Luciferin 4-monooxygenase (Photinus pyralis) (UniProt P08659). Briefly: qHTS assay to identify small molecule inhibitors of firefly luciferase (AID 1224835). Further: series mostly up to about 120 µM; nearly all actives have a fitted effect of over 25% in size. In short, it runs like this:
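Quantitative HTS format; KM concentrations of both substrates. Purified P. pyralis FLuc activity quantified from luminescence images.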

Experiment [3] is described as follows: qHTS assay to identify small molecule agonists of the constitutive androstane receptor (CAR) signaling pathway - cell viability counter screen (AID 1224836). Further: series mostly up to about 92 µM; nearly all actives have a fitted effect of over 45% in size. In short, it runs like this: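 Counter screen multiplexed with the CAR reporter readout: HepG2 cells co-transfected with hCAR and the CYP2B6-2.2kb construct receive a 15-concentration compound series and 0.75 uM PK11195 (final), then CellTiter-Fluor fluorescence is read after 23 h.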

Experiment [4] is described as follows: qHTS assay to identify small molecule antagonists of the constitutive androstane receptor (CAR) signaling pathway - cell viability counter screen (AID 1224837). Further: series mostly up to about 92 µM; nearly all actives have a fitted effect of over 45% in size. A digest of the protocol:
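HepG2 cells stably expressing hCAR and a CYP2B6-2.2kb reporter were plated and pre-incubated 4 hr at 37 C/5% CO2, then given compounds at 15 concentrations plus 50 nM CITCO (final). After 23 hr, viability was read by CellTiter-Fluor fluorescence.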

Experiment [5] deals with Nuclear receptor subfamily 1 group I member 3 (Homo sapiens) (UniProt Q14994). Put plainly: qHTS assay to identify small molecule antagonists of the constitutive androstane receptor (CAR) signaling pathway (AID 1224838). Further: nearly all actives have a fitted effect of over 40% in size. In short, it runs like this: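 HepG2 cells stably co-transfected with hCAR and a CYP2B6-2.2kb luciferase reporter were seeded 4 h before compound addition at 15 concentrations. Cells were stimulated with 50 nM CITCO (final) for 24 h at 37 C; luciferase luminescence was then read.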

For experiment [6] the target is unchanged. Put plainly: qHTS assay to identify small molecule agonists of the constitutive androstane receptor (CAR) signaling pathway (AID 1224839). Further: series mostly up to about 92 µM; nearly all actives have a fitted effect of over 15% in size. A digest of the protocol:
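A 15-concentration quantitative screen uses HepG2 cells co-transfected stably with human CAR and CYP2B6-2.2kb reporter. Treatment lasts 24 h with 0.75 uM PK11195 final present; ONE-Glo luminescence is the signal.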

Experiment [7] in a line: qHTS assay to identify small molecule antagonists of the estrogen related receptor signaling pathway with the pleiotropic PPARgamma coactivator (PGC) from Tox21 10K library - cell viability counter screen (AID 1224840; active means well fitted cell-killing curve with a large enough effect in the repeat runs, not every such curve was filed as active; further: nearly all actives have a fitted effect of over 40% in size). In short, it runs like this:
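PGC/ERR cells were seeded at 2,000 cells/well and left 6 hours at 37 C/5% CO2 before pin-tool addition of compounds in DMSO. After 17.5 hours at 37 C, CellTiter-Fluor was added and fluorescence read 30 minutes later.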

For experiment [8], the target named is Thyrotropin receptor (Homo sapiens) (UniProt P16473). Put plainly: qHTS assay to identify small molecule agonists of the thyroid stimulating hormone receptor (TSHR) signaling pathway (AID 1224843; calls by dose curve; further: nearly all actives have a fitted effect of over 45% in size). In short, it runs like this:
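TSHR-expressing HEK293 cells (800 per well) were exposed to compounds for 30 min at room temperature. cAMP was then detected by HTRF competition with cAMP-d2 and anti-cAMP cryptate, read after 1 h at room temperature. Fifteen concentrations, triplicate.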

Experiment [9] can be described thus: qHTS assay to identify small molecule agonists of the hypoxia (HIF-1) signaling pathway - cell viability counter screen (AID 1224844; calls by dose curve; further: nearly all actives have a fitted effect of over 50% in size). In short, it runs like this: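 HRE-bla ME-180 cells in medium with 0.5% dialyzed FBS were preincubated 5 hrs at 37C, exposed to compounds for 17 hrs, then viability was read as CellTiter-Glo luminescence after 30 min at room temperature, in the reporter wells.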

A short description of experiment [10]: qHTS assay to identify small molecule agonists of H2AX (AID 1224845; active means well fitted activation curve with a large enough effect in the signal ratio in the repeat runs, not every such curve was filed as active; the % refers to the signal ratio). In short, it runs like this: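 Wild-type CHO-K1 cells plated overnight, then exposed 3 hr at 37C to compounds at 15 concentrations (0.76% DMSO). Lysed, then HTRF anti-pH2AX(S139)-cryptate/anti-H2AX-d2 detection after 24 hr at room temperature; emissions 665 and 620 nm.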
A short description of experiment [11]: qHTS assay to identify small molecule agonists of the hypoxia (HIF-1) signaling pathway (AID 1224846; active means well fitted activation curve with a large enough effect in the signal ratio in the repeat runs, not every such curve was filed as active; the % refers to the signal ratio). In short, it runs like this:
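HRE-bla ME-180 cells (beta-lactamase reporter under hypoxia response element) were plated at 2,000 cells/well in medium with 0.5% dialyzed FBS, rested 5 hrs, then given compounds in DMSO for 17 hrs at 37C, 5% CO2. Reporter induction was read with CCF4-AM FRET substrate.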

Experiment [12] in a line: qHTS assay to identify small molecule agonists of H2AX - cell viability counter screen (AID 1224847; calls by dose curve; further: top concentration of the series differs between compounds; nearly all actives have a fitted effect of over 30% in size). In short, it runs like this:
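We seed wild-type CHO-K1 cells overnight, treat them for 3 hr at 37C with compounds in 15-concentration series, and quantify remaining viability by CellTiter-Glo luminescence.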

Experiment [13] is described as follows: qHTS RealTime-Glo MT Cell Viability Assay in HepG2 cells - 24 hour (AID 1224867). Further: nearly all actives have a fitted effect of over 50% in size. In short, it runs like this: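 Real-time, nonlytic viability: 600 HepG2 cells/well mixed with NanoLuc enzyme plus prosubstrate; 5 h settle, compound (DMSO) added by pintool; luminescence monitored over 40 h at 37 C.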
Experiment [14] in a line: qHTS RealTime-Glo MT Cell Viability Assay in HEK293 cells - 32 hour (AID 1224868). Further: top concentration of the series differs between compounds; nearly all actives have a fitted effect of over 50% in size. In short, it runs like this:
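Cells + reagent dispensed (600 cells/well, HEK293) → 5 h at 37 C/5% CO2 → 23 nL compound in DMSO pinned → 40 h at 37 C → luminescence read at 0, 8, 16, 24, 32, 40 h.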

The nature of experiment [15]: A CellTox Green Cytotoxicity Assay to monitor cytotoxicity in HEK293 cells - 0 hour (AID 1224869). Further: nearly all actives have a fitted effect of over 50% in size. In short, it runs like this: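 HEK293 cells premixed with CellTox Green dye were seeded at 600 cells/well and left 5 h at 37 C/5% CO2 before pin transfer of 23 nL compound in DMSO. Fluorescence from dye bound to dead-cell DNA was read during 40 h treatment.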
Experiment [16] in a line: qHTS RealTime-Glo MT Cell Viability Assay in HepG2 cells - 40 hour (AID 1224870). Further: nearly all actives have a fitted effect of over 50% in size. Further: potency means the concentration at half of the fitted maximal effect. A digest of the protocol:
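HepG2 cells mixed with RealTime-Glo MT reagents (NanoLuc plus cell-permeant prosubstrate) were seeded at 600 cells/well, incubated 5 h at 37 C/5% CO2, then pinned with compounds in DMSO; nonlytic luminescence tracked viability during 40 h treatment.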

Values without a mark were called inactive. Results filed as inconclusive are left out. Calls of active or inactive are those of the source. Unless noted, the call rests on the fitted dose curve; in most records, active means well fitted curve in the direction sought with a large enough effect in the repeat runs; inconclusive means weak or mixed curves; inactive means no such curve, though single readings can be large; an effect the other way counts as inactive or inconclusive.

Chain of Nuclear receptor subfamily 1 group I member 3 (Homo sapiens) (Q14994 whole entry, looked up): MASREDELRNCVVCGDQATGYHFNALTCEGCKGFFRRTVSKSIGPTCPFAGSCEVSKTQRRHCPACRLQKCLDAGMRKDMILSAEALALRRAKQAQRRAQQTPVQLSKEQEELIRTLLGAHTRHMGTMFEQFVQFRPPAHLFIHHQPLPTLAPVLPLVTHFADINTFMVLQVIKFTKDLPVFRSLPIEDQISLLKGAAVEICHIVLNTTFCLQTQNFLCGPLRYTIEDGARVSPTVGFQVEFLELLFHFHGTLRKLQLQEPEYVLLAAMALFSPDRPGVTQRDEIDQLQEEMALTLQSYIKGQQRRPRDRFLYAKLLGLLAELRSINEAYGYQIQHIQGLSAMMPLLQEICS
Chain of Luciferin 4-monooxygenase (Photinus pyralis) (P08659 whole entry, looked up): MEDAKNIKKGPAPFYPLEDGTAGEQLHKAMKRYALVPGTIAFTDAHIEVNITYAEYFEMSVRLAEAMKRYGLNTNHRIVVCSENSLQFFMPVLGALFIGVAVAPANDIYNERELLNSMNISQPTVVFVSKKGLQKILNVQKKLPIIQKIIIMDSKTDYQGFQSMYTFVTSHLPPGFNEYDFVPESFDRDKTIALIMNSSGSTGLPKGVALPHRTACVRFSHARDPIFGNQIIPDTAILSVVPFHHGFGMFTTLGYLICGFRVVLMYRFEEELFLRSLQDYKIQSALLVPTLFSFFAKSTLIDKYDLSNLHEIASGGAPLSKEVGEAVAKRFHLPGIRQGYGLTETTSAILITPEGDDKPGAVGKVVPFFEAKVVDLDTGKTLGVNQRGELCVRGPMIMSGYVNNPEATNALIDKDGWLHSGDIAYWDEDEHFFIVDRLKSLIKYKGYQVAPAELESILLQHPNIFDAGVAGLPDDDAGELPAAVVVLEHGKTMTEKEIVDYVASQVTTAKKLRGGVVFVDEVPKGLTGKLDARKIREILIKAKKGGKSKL
Chain of Thyrotropin receptor (Homo sapiens) (P16473 whole entry, looked up): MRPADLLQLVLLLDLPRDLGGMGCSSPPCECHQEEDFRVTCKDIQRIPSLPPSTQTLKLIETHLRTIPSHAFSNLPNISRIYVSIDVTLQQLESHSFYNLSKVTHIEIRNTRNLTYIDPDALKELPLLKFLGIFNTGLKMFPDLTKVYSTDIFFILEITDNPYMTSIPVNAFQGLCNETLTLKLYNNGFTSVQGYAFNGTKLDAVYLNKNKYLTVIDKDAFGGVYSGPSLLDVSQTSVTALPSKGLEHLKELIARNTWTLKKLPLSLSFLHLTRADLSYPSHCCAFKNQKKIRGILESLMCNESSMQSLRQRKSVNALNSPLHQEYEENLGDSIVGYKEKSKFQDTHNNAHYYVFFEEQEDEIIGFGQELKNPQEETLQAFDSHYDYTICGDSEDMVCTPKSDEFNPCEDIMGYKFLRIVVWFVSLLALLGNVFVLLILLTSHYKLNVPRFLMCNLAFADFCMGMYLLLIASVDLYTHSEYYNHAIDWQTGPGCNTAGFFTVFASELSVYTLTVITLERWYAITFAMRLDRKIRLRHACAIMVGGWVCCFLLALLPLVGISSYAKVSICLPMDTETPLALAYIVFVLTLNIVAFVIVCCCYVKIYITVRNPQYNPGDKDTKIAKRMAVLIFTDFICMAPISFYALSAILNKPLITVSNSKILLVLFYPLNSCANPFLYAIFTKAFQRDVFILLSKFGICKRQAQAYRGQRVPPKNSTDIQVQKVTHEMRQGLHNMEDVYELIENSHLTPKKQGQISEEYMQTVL

For `CCCOC(=O)CC`, the Potency entry in experiment [1], in experiment [2], in [5], in [6], in [8] and in experiment [9] was “inactive” each time. Moreover, the Potency result in [10], in experiment [14] and in experiment [16] was “inactive” throughout. The result in [3], in experiment [4], in experiment [7], in experiment [11], in experiment [12] and in [13] was inactive. Further, the result in experiment [15] was inactive.
For the molecule `CC(C)=CCC/C(C)=C/C#N`, the Potency result in [1], in [2], in experiment [5], in [6], in [8] and in experiment [9] was “inactive” in each case. The Potency result in [14] and in experiment [16] was “inactive” throughout. Besides, the molecule was classed as inactive in [3], in [4], in [7], in experiment [11], in experiment [12] and in [13]. Further, the result in experiment [15] was inactive.
Regarding `CCCc1nn(C)c2c(=O)[nH]c(-c3cc(S(=O)(=O)N4CCN(C)CC4)ccc3OCC)nc12`, the Potency entry in experiment [1], in [2], in experiment [5], in [6], in experiment [8] and in experiment [16] was “inactive” in each case. For the same molecule, the call in [3], in experiment [4], in [7], in experiment [11], in experiment [12] and in experiment [13] was inactive. For the same molecule, the result in [15] was inactive.
As to `COc1c(N2CCNC(C)C2)c(F)cc2c(=O)c(C(=O)O)cn(C3CC3)c12` (stereo not drawn), the Potency result in experiment [1], in experiment [2], in experiment [5], in experiment [6], in experiment [9] and in experiment [10] was “inactive” in each case. For the same molecule, the Potency entry in experiment [14] and in [16] was “inactive” in each case. For the same molecule, the molecule was classed as inactive in experiment [3], in experiment [4], in [7], in experiment [11], in [12] and in [13]. In addition, the molecule was called inactive in experiment [15].
As for `CC[N+](CC)(CC)CCOc1cccc(OCC[N+](CC)(CC)CC)c1OCC[N+](CC)(CC)CC`, the Potency entry in experiment [1], in experiment [2], in experiment [5], in [6], in experiment [8] and in experiment [9] was “inactive” each time. The Potency entry in experiment [10] and in [14] was “inactive” each time. For the same molecule, the molecule was called inactive in [3], in experiment [4], in experiment [7], in experiment [12] and in [15]. For the same molecule, the Potency in experiment [16] was 23.9 µM (active).
Regarding `CCN(CC#N)c1cccc(C)c1`, the Potency entry in [1], in experiment [2], in experiment [5], in experiment [6], in experiment [9] and in experiment [10] was “inactive” in each case. Also, the Potency result in experiment [14] and in experiment [16] was “inactive” each time. For the same molecule, the molecule was classed as inactive in experiment [3], in experiment [4], in [7], in experiment [11], in experiment [12] and in [13]. The call in experiment [15] was inactive.
On to `COc1cc(C(=O)NCc2ccc(OCCN(C)C)cc2)cc(OC)c1OC`, for which the Potency result in [1], in experiment [2], in [5], in [6], in [8] and in [9] was “inactive” each time. The Potency entry in [14] and in experiment [16] was “inactive” in each case. For the same molecule, the call in [3], in experiment [4], in experiment [7], in experiment [12], in [13] and in [15] was inactive.
For `C=CC(C)(CCC=C(C)C)OC(=O)CC` (stereo not drawn), the Potency result in [1], in [2], in experiment [5], in experiment [6], in experiment [8] and in experiment [10] was “inactive” throughout. Moreover, the Potency entry in [14] and in experiment [16] was “inactive” throughout. Also, the outcome in experiment [3], in experiment [4], in experiment [7], in experiment [11], in experiment [12] and in experiment [13] was inactive. For the same molecule, in [15], the molecule was classed as inactive.
Consider `CC1OC1C1CCC2(C)OC2C1` (stereo not drawn), for which the Potency entry in experiment [1], in [2], in experiment [5], in [6], in experiment [8] and in experiment [9] was “inactive” in each case. The Potency entry in experiment [10], in experiment [14] and in experiment [16] was “inactive” throughout. Besides, the call in experiment [3], in [4], in experiment [7], in [11], in experiment [12] and in [13] was inactive. The molecule was called inactive in experiment [15].
